The values that follow come from PubChem BioAssay.

Results filed as inconclusive are left out. The source made the active and inactive calls. Unless noted, cut-off not given; nearly all actives show AC50 up to about 26 µM.

A short description of assay [1]: growth inhibition of DIPG glioma cells, dose response, cell-based, SU-DIPG-XVII, MIPE5.0, CellTiter-Glo, qHTS (AID 1347060).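 On AC50: cells exposed to compound for 48 hours before viability readout.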 The conditions noted are these: SU-DIPG-XVII viability, CellTiter-Glo ATP luminescence. A general note: ATP-based viability assays read luminescence as a measure of living cells.
A short description of assay [2]: growth inhibition of DIPG glioma cells, dose response, cell-based, SU-DIPG-XIII, MIPE5.0, CellTiter-Glo, qHTS (AID 1347064; cut-off not given, nearly all actives have AC50 up to about 23 µM;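 on AC50: cells exposed to compound for 48 hours before the viability read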). The conditions noted are these: SU-DIPG-XIII viability, CellTiter-Glo ATP luminescence.
Assay [3] can be described thus: viability loss in pontine glioma line – cell-based, SU-DIPG-XXV, MIPE5.0, CellTiter-Glo, qHTS, dose response (AID 1347065).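 Further: cells exposed to compound for 48 hours before ATP readout.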 Particulars: CellTiter-Glo ATP luminescence.
A short description of assay [4]: JHH-DIPG-1 glioma cell viability, MIPE5.0 library, CellTiter-Glo luminescence, qHTS (AID 1347067).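 Further: cells exposed to compound for 48 hours before readout.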 Particulars: JHH-DIPG-1 glioma viability, CellTiter-Glo ATP luminescence.
Assay [5] can be described thus: SU-DIPG-XXV glioma cell viability, MIPE5.0 library, qHTS (AID 1347068; cut-off not given, nearly all actives have IC50 up to about 30 µM;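 on IC50: cells exposed to compound for 48 hours before viability readout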).

Usually AC50 stands for the midpoint of the concentration-response curve, whichever way the signal moves. In the case of `COCCNCc1ccc(-c2cc3nccc(Oc4ccc(NC(=O)C5(C(=O)Nc6ccc(F)cc6)CC5)cc4F)c3s2)nc1`, the AC50 in assay [1] was 7.42 µM (active); in assay [2], 5.25 µM (active); in assay [3], 4.68 µM (active); in assay [4] it was 8.33 µM (active).
On the same counts, the results for `CC[C@@H](C)Nc1cc(C(=O)NC2CC3CCC(C2)N3c2ccc(C(=O)C3CC3)cn2)c(C)cc1C(N)=O` (stereo partly drawn) are 0.148 µM (active), 0.209 µM (active), 0.186 µM (active) and 0.209 µM (active).
The like results for `O=C(NOCCO)c1ccc2cncn2c1Nc1ccc(I)cc1F` were, in that order, 0.148 µM (active), 0.148 µM (active), 0.332 µM (active) and 0.105 µM (active).
Take `CCC(=O)N1CCOc2c(cc(-c3cc(OC)cc(OC)c3)cc2C(=O)N[C@H]2CCCN(C)C2)C1`: the compound was called inactive in assay [1], in assay [2], in assay [3], in assay [4] and in assay [5].
For the compound `CNS(=O)(=O)Nc1nccc(Cc2c(C)c3ccc(Oc4ncccn4)cc3oc2=O)c1F`, the AC50 in assay [1] was 1.48 µM (active); in assay [2], 1.18 µM (active); in assay [3], 2.35 µM (active); in assay [4], 1.05 µM (active).
Consider `CCCCN(CCCC)C(=O)CN1C[C@H](c2ccc3c(c2)OCO3)[C@@H](C(=O)O)[C@@H]1c1ccc(OC)cc1`, for which the call in assay [1], in assay [2], in assay [3] and in assay [4] was inactive.
As a reminder, the IC50 is the point on the concentration scale where inhibition reaches its midpoint. Consider `C1=C/COCc2cc(ccc2OCCN2CCCC2)Nc2nccc(n2)-c2cccc(c2)COC/1`, for which the AC50 was 2.95 µM (active) in assay [1], 2.95 µM (active) in assay [2], 2.09 µM (active) in assay [3] and 4.17 µM (active) in assay [4]. The IC50 in assay [5] was 2.95 µM (active).
`Cn1cncc1C(N)(c1ccc(Cl)cc1)c1ccc2c(c1)c(-c1cccc(Cl)c1)cc(=O)n2C` (stereo not drawn): the AC50 in assay [1] was 18.6 µM (active); in assay [2] it was 16.6 µM (active); in assay [3], 8.33 µM (active); in assay [4], 18.6 µM (active).
With `CN1CCN(Cc2ccc(Nc3ncc(Cl)c(Nc4ccccc4S(=O)(=O)N(C)C)n3)cc2)CC1`, the AC50 in assay [1] is 0.191 µM (active); in assay [2], 0.241 µM (active); in assay [3], 0.135 µM (active); in assay [4] it was 0.382 µM (active). Besides, the IC50 in assay [5] is 0.382 µM (active).
For `CCN(C(=O)c1ccccc1OC)c1cc2c(cc1N1CCNC[C@H]1C)n(C)c(=O)n2C`, the compound was called inactive in assay [1], in assay [2], in assay [3], in assay [4] and in assay [5].
Consider `CN1C/C=C/CCOc2cccc(c2)-c2ccnc(n2)Nc2cccc(c2)C1`, for which the AC50 was 0.0833 µM (active) in assay [1], 0.132 µM (active) in assay [2], 0.0934 µM (active) in assay [3] and 0.166 µM (active) in assay [4].
For `CN1CCN(c2ccc(C(=O)Nc3n[nH]c4ccc(Cc5cc(F)cc(F)c5)cc34)c(NC3CCOCC3)c2)CC1`, the AC50 in assay [1] is 2.09 µM (active); in assay [2], 4.17 µM (active); in assay [3], 2.35 µM (active); in assay [4], 3.32 µM (active). Besides, the IC50 in assay [5] was 5.25 µM (active).
Consider `O=C(NO)c1cnc(N2C[C@H]3C[C@@H]2CN3c2cc(C(F)(F)F)ccn2)nc1`, for which the AC50 in assay [1] was 2.63 µM (active); in assay [2], 1.18 µM (active); in assay [3], 0.742 µM (active); in assay [4], 1.48 µM (active).
On to `CCc1cc2c(c(OCC(F)(F)F)c(C(=O)NC3CCN(C(=O)CO)CC3)n2C)c(=O)n1CC(=O)c1ccccc1`, for which the compound was classed as inactive in assay [1], in assay [2], in assay [3] and in assay [4].
As to `O=C(NOCCO)c1cc(CN2OCCCC2=O)c(F)c(F)c1Nc1ccc(I)cc1F`, the AC50 in assay [1] was 0.332 µM (active); in assay [2], 0.148 µM (active); in assay [3], 0.417 µM (active); in assay [4], 0.148 µM (active).
In the case of `CC[C@@H](C)Nc1cc(C(=O)NC2CC3CC[C@@H](C2)N3c2ccc(C(=O)C3CC3)cn2)c(C)cc1C(N)=O` (stereo partly drawn), the AC50 was 0.118 µM (active) in assay [1], 0.166 µM (active) in assay [2], 0.0934 µM (active) in assay [3] and 0.148 µM (active) in assay [4].
`Cn1cc(-c2ccc(S(=O)(=O)n3ccc(/C=C/C(=O)Nc4ccccc4N)c3)cc2)cn1`: the AC50 is 1.48 µM (active) in assay [1], 3.32 µM (active) in assay [2], 1.32 µM (active) in assay [3] and 1.86 µM (active) in assay [4]. In assay [5], the IC50 was 5.9 µM (active).
Turning to `NC[C@@](O)(c1ccc(Cl)cc1)c1ccc(-c2cn[nH]c2)cc1`, the outcome in assay [1] was inactive. For the same compound, the values for the AC50 in assay [2], in assay [3] and in assay [4] were 18.6 µM (active), 13.2 µM (active) and 26.3 µM (active), respectively. Moreover, the IC50 in assay [5] is 23.5 µM (active).
For `CCOC(=N)c1nc2ccc3ncnc(Nc4cc(F)c(F)cc4Cl)c3c2s1`, the AC50 in assay [1] was 16.6 µM (active); in assay [2] it was 16.6 µM (active); in assay [3], 11.8 µM (active); in assay [4] it was 14.8 µM (active).
For `CN(C)Cc1ccc(S(=O)(=O)n2ccc(/C=C/C(=O)NO)c2)cc1`, the AC50 in assay [1] is 9.34 µM (active); in assay [2], 5.9 µM (active); in assay [3], 6.61 µM (active); in assay [4], 9.34 µM (active). The IC50 in assay [5] is 7.42 µM (active).
As for `C=C1C(=O)O[C@H]2C[C@H](C)C(/C=C/C(C)=O)=CC[C@H]12`, the AC50 in assay [1] was 4.17 µM (active); in assay [2], 2.63 µM (active); in assay [3], 4.68 µM (active); in assay [4], 3.32 µM (active). For the same compound, the IC50 in assay [5] was 7.42 µM (active).
Take `COc1ccc(-c2cc(C(O)C3CCCCN3)c3ccccc3n2)cc1` (stereo not drawn): the AC50 in assay [1] was 20.9 µM (active); in assay [2], 16.6 µM (active); in assay [3], 29.5 µM (active); in assay [4] it was 7.42 µM (active).
The like results for `CCCc1cc(C(=O)N[C@H](Cc2ccc(-c3cccc(OC(F)(F)F)c3)nc2)C(=O)N[C@@H]2CCNC2)sc1C` were, in that order, 23.5 µM (active), 16.6 µM (active), 20.9 µM (active) and 10.5 µM (active).
Consider `CCN(CC)CCNc1ccc(C)c2sc3ccccc3c(=O)c12`, for which the AC50 in assay [1] was 13.2 µM (active); in assay [2], 20.9 µM (active); in assay [3], 16.6 µM (active); in assay [4] it was 18.6 µM (active).
Take `COc1cc(C(=O)O)ccc1NC(=O)[C@@H]1N[C@@H](CC(C)(C)C)[C@](C#N)(c2ccc(Cl)cc2F)[C@H]1c1cccc(Cl)c1F`: the AC50 in assay [1] was 6.61 µM (active); in assay [2], 14.8 µM (active); in assay [3], 9.34 µM (active); in assay [4] it was 11.8 µM (active).
As for `O=C(/C=C\n1cnc(-c2cc(C(F)(F)F)cc(C(F)(F)F)c2)n1)N1CC(F)(F)C1`, the AC50 in assay [1] is 1.18 µM (active); in assay [2], 2.63 µM (active); in assay [3], 13.2 µM (active); in assay [4] it was 9.34 µM (active).
